High-throughput results deposited in PubChem by several laboratories.
MOR-DOR inv ag = inverse agonists of MOR-DOR heterodimerization, primary screen, cell-based, luminescence; cell-based MOR-DOR heterodimer luminescence, inverse agonism; inhibition, % at 9.3 µM; actives 0.21% (n = 340,000); in the data active = inhibition above about 22%, passing the limit was not always enough;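 note: 0% = cells with DMSO and 100% = wells without cells with DMSO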
PvdQ inh = P. aeruginosa PvdQ acylase inhibitors, primary screen, biochemical, fluorescence, plate reader and imaging, single point; actives 0.063% (n = 340,000); PvdQ acylase [Pseudomonas aeruginosa LESB58]; purified PvdQ acylase; inhibition, % at 10 µM; in the data active = inhibition above about 30%, passing the limit was not always enough;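 note: 0% = vehicle neutral wells and 100% = reference inhibitor wells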
HTR5A ag ctr = HTR5A agonists in luminescence cell assay, primary screen, counter-screen for OPRM1-OPRD1 heterodimer agonist project, full-deck HTS | actives 0.61% (n = 340,000) | activation, % at 9.3 µM | cell-based; in the data active = activation mostly above about 9.5%, no sharp cut-off; inactive = mostly below about 7.6%;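 note: 0% = cells with vehicle only and 100% = reference agonist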
Target sequence (P47898 whole entry, looked up): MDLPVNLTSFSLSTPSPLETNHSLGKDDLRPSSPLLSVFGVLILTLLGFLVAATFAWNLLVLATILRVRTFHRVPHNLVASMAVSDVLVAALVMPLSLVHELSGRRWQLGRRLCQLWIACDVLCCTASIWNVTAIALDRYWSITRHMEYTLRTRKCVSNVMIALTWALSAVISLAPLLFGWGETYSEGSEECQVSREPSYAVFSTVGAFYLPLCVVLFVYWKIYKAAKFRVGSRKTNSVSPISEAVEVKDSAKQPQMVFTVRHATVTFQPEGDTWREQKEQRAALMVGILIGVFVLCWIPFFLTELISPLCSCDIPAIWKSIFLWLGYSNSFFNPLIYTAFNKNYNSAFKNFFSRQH
CR mimetic SO = reduction of superoxide in aged yeast, primary screen, HTS; S. cerevisiae aged cells, superoxide DHE fluorescence; stronger effect = lower value; superoxide response (% of plate mean), % at 10 µM; actives 0.18% (n = 330,000);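 active = superoxide response under a set limit, about three screen SD below normal, cut at about 65% in these data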;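 note: yeast aged for seven days with compound at 30 °C before DHE staining; 100% = average MFI of all compound-treated wells on the plate with controls excluded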
MOR-DOR ag = agonists of OPRM1-OPRD1 heterodimerization, primary screen, cell-based, luminescence; Mu-type opioid receptor (Homo sapiens) + Delta-type opioid receptor (Homo sapiens), …; cells; activation, % at 9.3 µM; actives 0.3% (n = 340,000); AID 504326, 2011; in the data active = activation above about 18%;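 note: 0% = vehicle-treated cells and 100% = reference agonist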
HTR5A inv ag = HTR5A inverse agonists in luminescence cell assay, primary screen, counter-screen for OPRM1-OPRD1 heterodimer inverse agonist project, full-deck HTS; inhibition, % at 9.3 µM; 5-hydroxytryptamine receptor 5A (Homo sapiens), P47898; AID 504634, 2011; HTR5A cell line, inverse agonism; actives 0.083% (n = 340,000); in the data active = inhibition mostly above about 23%, no sharp cut-off; inactive = mostly below about 18%;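 note: 0% = cells with DMSO and 100% = no-cell wells with DMSO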
MOR-DOR inv conf = inverse agonists of MOR-DOR heterodimerization, confirmation, cell-based, luminescence. cells expressing OPRM1/OPRD1 heterodimer. shares compounds with MOR-DOR inv ag. AID 504900, 2011. inhibition, % at 9.3 µM. actives 20% (n = 580); in the data active = inhibition above about 32%;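 note: 0% = cells with DMSO and 100% = wells lacking cells with DMSO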
HTR5A inv count = HTR5A inverse agonists, counter-screen for OPRM1-OPRD1 inverse agonist project, cell-based, luminescence; shares compounds with MOR-DOR inv ag; HTR5A-expressing cells, inverse agonism; inhibition, % at 9.3 µM; 580 tested, under 10 active; AID 504914, 2011; call rule not given here;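 note: 0% = cells with DMSO and 100% = no-cell wells with DMSO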
* = called active by the depositor; i = inactive; nt = not tested or not shown. A selection: hits, their analogues and other compounds. The true share with any hit is near 1.3%.

SMILES | MOR-DOR inv ag | PvdQ inh | HTR5A ag ctr | CR mimetic SO | MOR-DOR ag | HTR5A inv ag | MOR-DOR inv conf | HTR5A inv count
O=C(CNC(=O)c1ccco1)OCC(=O)c1ccc(Cl)cc1Cl | 44.0* | -3.0 | -4.3 | 103.9 | -8.1 | 12.4 | -19.7 | -21.0
CCc1ccc2c(c1)C(=O)C(=O)N2CCS(=O)(=O)c1ccccc1 | 45.5* | -6.2 | -3.1 | 100.2 | -8.6 | 12.8 | -27.9 | -17.3
Cc1cc(C)c(C#N)c(N2CCN(C(=O)C3COc4ccccc4O3)CC2)n1 (stereo unspecified) | 9.5 | -8.4 | -4.3 | 98.6 | -2.3 | 10.5 | nt | nt
O=C(O)c1ccc2nc3c(nc2c1)-c1ccccc1C3=O | 41.5* | -8.7 | 11.4 | 85.7 | -8.8 | 21.9 | 45.8* | 12.1
CCN1CCN(C(=O)CN2C(=O)COc3ccc(C)cc32)CC1 | 12.2* | -7.0 | -4.0 | 95.6 | -1.5 | 12.1 | i | -18.9
CCN(CC)S(=O)(=O)c1cc(NC(=O)C(C)N2CCN(c3ccccn3)CC2)ccc1C (stereo unspecified) | 12.8 | 3.8 | -1.0 | 100.2 | -2.6 | 2.8 | nt | nt
CC(=O)N(/N=C1/C(=O)Nc2ccccc21)c1ccccc1 | -12.2 | 7.6 | 0.1 | 87.4 | 2.2 | -0.6 | nt | nt
CCCOC(=O)C(=O)NNc1ccccc1 | -0.2 | -13.6 | 2.2 | 98.5 | 0.0 | -6.2 | nt | nt
O=C(CN1CCN(c2ccc(F)cc2)CC1)Nc1ccccc1Br | -33.5 | -11.8 | 2.1 | 98.0 | 6.7 | -8.0 | nt | nt
COc1cccc(C(C(=O)NC(C)(C)C)N(C(=O)CCC(=O)Nc2cc(C)on2)C(C)C)c1OC (stereo unspecified) | 15.1 | -8.1 | -2.4 | 92.5 | -2.8 | 12.7 | nt | nt
COc1cc(/C=N/N=C2/C(=O)Nc3ccccc32)ccc1O | 13.4 | -3.9 | -4.7 | 108.5 | -2.6 | 12.3 | nt | nt
COC(=O)c1nnn(-c2ccccc2)c1N | -0.9 | -8.4 | 3.6 | 90.9 | 0.1 | -9.5 | nt | nt
CSc1nnc(C)c(/C=C/NOCc2ccc(Cl)cc2)n1 | 43.8* | -6.8 | -1.1 | 103.0 | -8.5 | 15.5 | -95.5 | 2.4
Cc1ccc(N=C2C(=O)Nc3ccccc32)c(C)c1 | 54.1* | 4.1 | -3.3 | 95.3 | -9.8 | 13.0 | 21.3 | 1.9
Cc1cc(C)nc(-n2nc(C)c(C3(O)C(=O)Nc4ccccc43)c2N)n1 (stereo unspecified) | 23.5* | -5.5 | -4.3 | 113.2 | -3.8 | 11.4 | -15.3 | -3.6
COc1ccccc1NC(=O)C(C)N1C(=O)c2ccccc2C1=O (stereo unspecified) | 5.0 | 1.5 | 3.3 | 104.1 | -1.1 | -12.2 | nt | nt
C/C(CC1CC(C)OC1=O)=N\NC(N)=S (stereo unspecified) | -1.4 | -0.9 | 1.3 | 95.2 | 0.2 | -5.0 | nt | nt
COc1cc(/C(C)=C/c2ccccc2)c2c(c1)oc1ccccc12 | nt | nt | nt | 93.9 | nt | nt | nt | nt
CC(C)OC(=O)C(=O)NNc1ccccc1 | 24.0* | 0.4 | -3.0 | 105.4 | -3.4 | 8.2 | 4.1 | 3.1
